Bioassay records deposited in PubChem by University of Kansas High Throughput Screening Laboratory.
mHTT CaM bind – mutant huntingtin-calmodulin interaction inhibitors – biochemical, AlphaScreen, primary screen; inhibition, % at 15 µM; hit rate 3.6% among 190,000; AlphaScreen His-mHTT/GST-CaM binding, luminescence; P42858
Pf apPOL block – Pf-apPOL inhibitors, biochemical, fluorescence. inhibition, % at 10 µM. hit rate 0.25% among 210,000. Plasmodium falciparum apicoplast DNA polymerase (apPOL). AID 1794808, 2022. Recombinant Pf-apPOL, molecular beacon fluorescence, 1.5 h
Large screens that a line does not name were inactive. In the library only some 3.5% were active in any assay of this set; here they are far more common. Rule as the data show it: active = inhibition above about 50%; inactive = the rest.

O=C(Nc1ccc2c(c1)CCCN2S(=O)(=O)c1ccccc1)Nc1cccs1	none
O=C(CN1C(=O)CCCc2ccccc21)NCc1cccc(F)c1	none
O=C1C2C(c3ccccc3)CC=CC2[C@H](c2ccc(C(F)(F)F)cc2)N1Cc1ccccc1 (stereo partly specified)	none
COc1ccc(-c2cc(-c3c(O)c(OC)c4occc4c3OC)[nH]n2)cc1OC	mHTT CaM bind 86
COc1cc(NC(=O)N2CCOc3ccc(C)cc32)cc(OC)c1OC	none
CCC(=O)N(C)CC(=O)N1N=C(c2cccn2C)CC1c1ccc(C)cc1 (stereo unspecified)	none
O=C(CCS(=O)(=O)Cc1ccccc1F)N1CCOCC1	none
O=C1OC(c2ccccc2)=C/C1=C/c1ccc(F)cc1	none
COc1ccc(OC)c(Nc2ncc3c(n2)CCN(CCc2ccccc2)C3)c1	mHTT CaM bind 59
CC(Oc1ccc2c(c1)OC(=Cc1cccc(Br)c1)C2=O)C(=O)O (stereo unspecified)	none
COc1cc(/C=C2/SC(=N)NC2=O)cc(Br)c1OCc1ccccc1	mHTT CaM bind 68
C1Cc2[nH]nc(C3CC3)c2CN1	none
CCc1c(F)c(F)c(F)c(F)c1C(=O)O	none
O=c1ccnc(C(F)(F)F)[nH]1	none (no result: Pf apPOL block)
O=C(CCCOc1ccccc1)N1CCN(Cc2ccccc2)CC1	none
CCOc1cc(/C=C2\SC(=N)NC2=O)ccc1OCc1ccccc1	none
COc1ccc(-c2[nH]nc3c2C2(C(C#N)=C(N)O3)c3ccccc3-c3ccccc32)cc1	mHTT CaM bind 79
COc1ccc(C2C(=O)N(C3CCCCC3)CC(=O)N2Cc2cccs2)cc1OC (stereo unspecified)	none
O=C(CSc1ccc(F)cc1)Nc1nnc(C2CC(=O)N(c3ccccc3)C2)o1 (stereo unspecified)	none
Cc1nc(Nc2ccc(F)cn2)sc1C(=O)N1CCN(c2ccccc2)CC1	mHTT CaM bind 68
Cc1ccc(NC(=O)C2CCCN(c3cnn(C)c(=O)c3)C2)cc1C (stereo unspecified)	none
O=C(Cc1ccc(F)cc1)Nc1nnc(-c2ccc3c(c2)CCCC3)o1	none
COc1ccccc1NC(=O)CN1C(=O)C2C3c4ccccc4C(c4ccccc43)C2C1=O (stereo unspecified)	none
N#CC1=C(N)SC(N)=C(C#N)C1c1cccc2ccccc12	none
O=C(Nc1c2c(nn1-c1ccc(F)cc1)CSC2)C1CCCC1	mHTT CaM bind 57.0
COc1ccc(NC(=O)C2CCN(c3cncnc3N3CCCC3)CC2)cc1F	none
Clc1ncnc2c1ncn2C1CCCCO1 (stereo unspecified)	mHTT CaM bind 75 (no result: Pf apPOL block)
Cn1c(=O)c([N+](=O)[O-])c(NC2CCCCC2)c2ccccc21	none
O=C(Nc1ccc2scnc2c1)c1ccc(N2C(=O)CCC2=O)cc1	none
COc1ccc(CCNc2ccc(C)cc2)cc1	mHTT CaM bind 70.6
COc1cccc(C(=O)N2CCN(c3ccc(Nc4ccccn4)nn3)CC2)c1OC	none
Cc1ccc2nc3c(cc(C(=O)NCc4ccco4)c(=N)n3Cc3ccco3)c(=O)n2c1	mHTT CaM bind 66.0
O=C(NC1CCCCC1)c1ccc(CN2C(=O)C3CCCN3C(=O)c3ccccc32)cc1 (stereo unspecified)	none
COc1ccc(CCNc2ncnc3sc(C)c(C)c23)cc1	none
O=C(c1ccc(F)cc1)N1CCCC2(CC(c3ccccc3)=CO2)C1 (stereo unspecified)	mHTT CaM bind 99
CC(C)(C)c1ccc(OCC(O)CN)cc1 (stereo unspecified)	none
Cc1cccc(C(=O)N2N=C(c3cccc(Br)c3)CC2(O)C(F)(F)F)c1 (stereo unspecified)	none
CC(C)c1ccc(CN2CCCN(C)CC2)cc1	none
COc1cc(NC(=O)C2CCN(c3nccc4sc(C)cc34)CC2)cc(OC)c1OC	mHTT CaM bind 52.1
CS(=O)(=O)N1CCc2ccc(C(=O)Nc3ccc(F)c(Cl)c3)cc21	none
O=C(c1ccco1)N1CCC(c2nncn2-c2ccccc2)CC1	none
COc1ccc(-c2cc(C(=O)N3CCCC3c3ccccc3C)on2)cc1 (stereo unspecified)	none
O=C(c1ccc(F)cc1)N1CCCC2(CC(c3ccc(Cl)cc3)=CO2)C1 (stereo unspecified)	none
Cc1nn(-c2cccc(F)c2)c2nc(N3CCCC(C(=O)NC4CCCCC4)C3)sc12 (stereo unspecified)	none
COC(=O)c1cnc2nc(C)ccc2c1Nc1ccccc1	none
Cc1ccccc1CSCc1ccc(C(=O)N2CCC(c3ccncc3)CC2)o1	mHTT CaM bind 57.6
O=C(Cn1[nH]c2c(cnc3ccc(F)cc32)c1=O)Nc1ccc(Br)cc1	mHTT CaM bind 64
